From PubChem BioAssay AID720597 (Broad Institute, 2013)
Potency and affinity values are given separately.

Target: NAD-dependent protein deacylase sirtuin-5, mitochondrial (Homo sapiens) (UniProt Q9NXA8)
Experiment: blockers of sirtuin-5 peptide desuccinylation – biochemical, fluorescence imaging, cherry-pick, set 6, dose response (AID 720597);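 note: lower AMC signal can also come from blocking the trypsin step; 0% = median of neutral control wells and -100% = median of positive control wells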
Conditions: Purified SirT5, succinyl-peptide-AMC/trypsin fluorescence; series mostly up to 15 µM; activity change, negative = inhibition: at the top concentration;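 active = fitted half-maximal dose no more than twice the top valid tested dose, for compounds that lower signal; inconclusive = fit invalid, or curve flat with activity between -70 and -30; inactive = potency past limit, curve flat within ±30, or signal increasing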

Chain of NAD-dependent protein deacylase sirtuin-5, mitochondrial (Homo sapiens) (Q9NXA8 whole entry, looked up): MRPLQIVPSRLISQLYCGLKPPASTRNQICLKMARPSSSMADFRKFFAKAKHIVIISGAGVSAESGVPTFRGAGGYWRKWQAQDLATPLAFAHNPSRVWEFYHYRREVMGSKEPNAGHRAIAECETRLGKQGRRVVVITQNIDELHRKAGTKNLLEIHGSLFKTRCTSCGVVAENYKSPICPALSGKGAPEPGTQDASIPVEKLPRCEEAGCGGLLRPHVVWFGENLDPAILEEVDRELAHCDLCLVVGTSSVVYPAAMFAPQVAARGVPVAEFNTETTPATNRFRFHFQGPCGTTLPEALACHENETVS

Activity change, negative = inhibition, inactive:
C[C@H](CO)N1C[C@H](C)[C@H](CN(C)Cc2ccc(-c3ccccc3)cc2)OCc2ccccc2-c2ccccc2C1=O -17.1%
C[C@@H]1CN([C@@H](C)CO)C(=O)c2cc(NC(=O)Cc3ccccc3)ccc2O[C@@H]1CN(C)Cc1ccc(Oc2ccccc2)cc1 44.1%
COc1ccc(C#Cc2ccc([C@H]3[C@@H](CO)N4C(=O)CN(C(C)=O)C[C@H]34)cc2)cc1 -18.8%
Cc1ccc(S(=O)(=O)N(C)C[C@@H]2OCCCC[C@@H](C)Oc3ccc(NS(=O)(=O)c4ccc(Cl)cc4)cc3C(=O)N([C@H](C)CO)C[C@H]2C)cc1 -25.3%
COc1ccccc1-c1ccc2c(c1)O[C@@H](CN(C)S(=O)(=O)c1ccc(F)cc1)[C@@H](C)CN([C@H](C)CO)S2(=O)=O 13.8%
COc1ccc(NC(=O)N(C)C[C@H]2Oc3ccc(NS(=O)(=O)c4ccc(OC)cc4)cc3CC(=O)N([C@H](C)CO)C[C@H]2C)cc1 19.2% [at 16 µM]
CCCC#Cc1ccc([C@H]2[C@H]3CN(S(=O)(=O)Cc4ccccc4)CCCCN3[C@H]2CO)cc1 -16.6%
C[C@H]1CCCCO[C@H](CN(C)S(=O)(=O)c2ccc(Cl)cc2)[C@@H](C)CN([C@@H](C)CO)C(=O)c2cc(NS(=O)(=O)c3ccccc3)ccc2O1 -14.3%
CC(=O)N(C)C[C@H]1Oc2ncc(C3=CCCC3)cc2C(=O)N([C@H](C)CO)C[C@H]1C -4.28%
Cc1ccc(S(=O)(=O)N(C)C[C@@H]2OCCCC[C@@H](C)Oc3ccc(NS(=O)(=O)c4ccccc4)cc3C(=O)N([C@@H](C)CO)C[C@@H]2C)cc1 15.3%
CCS(=O)(=O)N1CC2(CN(Cc3cccc(Cl)c3)[C@H](CO)c3c2c2ccc(OC)cc2n3C)C1 11.6%
COc1ccc(S(=O)(=O)Nc2ccc3c(c2)C(=O)N([C@H](C)CO)C[C@H](C)[C@H](CN(C)S(=O)(=O)c2cccs2)OCCCC[C@H](C)O3)cc1 -12.3%
CC(C)NC(=O)Nc1ccc2c(c1)C(=O)N([C@H](C)CO)C[C@H](C)[C@H](CN(C)C(=O)Cc1ccccc1)OCCCC[C@H](C)O2 -25.6%
O=C(Nc1cc(F)ccc1F)N1C[C@@H]2[C@H](c3ccccc31)[C@H](CO)N2Cc1ccncc1 6.42%
C[C@H]1CN([C@@H](C)CO)C(=O)c2ccccc2-c2ccccc2CO[C@H]1CN(C)Cc1ccccc1C(F)(F)F -22.2%
C[C@@H]1CN([C@H](C)CO)S(=O)(=O)c2ccc(C#CC(C)(C)O)cc2O[C@@H]1CN(C)Cc1ccc(-c2ccccc2)cc1 27.4%
C/C=C/c1ccc([C@H]2[C@@H](CO)N(CC3CCCCC3)[C@@H]2CNC(C)C)cc1 -7.06% [at 16 µM]
C[C@@H]1CN([C@@H](C)CO)S(=O)(=O)c2ccc(C#C[C@@H](C)O)cc2O[C@H]1CN(C)Cc1ccc(-c2ccccc2)cc1 1.09%
Cc1ccc(S(=O)(=O)N(C)C[C@@H]2OCCCC[C@H](C)Oc3ccc(NS(=O)(=O)c4ccc(Cl)cc4)cc3C(=O)N([C@@H](C)CO)C[C@@H]2C)cc1 -15.5%
C[C@@H]1CCCCO[C@@H](CN(C)S(=O)(=O)c2ccc(F)cc2)[C@H](C)CN([C@@H](C)CO)C(=O)c2cc(NC(=O)Nc3ccc4c(c3)OCO4)ccc2O1 -4.57%
Cc1cccc(S(=O)(=O)N2CCCCN3[C@@H](CO)[C@H](c4ccc(-c5ccccc5)cc4)[C@@H]3C2)c1 -6.16%
CC(C)CN(C[C@H]1N[C@H](CO)[C@@H]1c1ccccc1)C(=O)C1CCCCC1 39.5%
C[C@H](CO)N1C[C@H](C)[C@@H](CN(C)Cc2ccc(Cl)c(Cl)c2)Oc2c(NC(=O)c3ccc(-c4nccs4)cc3)cccc2C1=O -6.33% [at 3.8 µM]
CCOc1ccc(C)cc1S(=O)(=O)n1ccnc1C -12.4%
CS(=O)(=O)N(CC(=O)NC1CCCC1)c1cccc(F)c1 1.17% [at 18 µM]
C[C@@H]1CCCCO[C@@H](CN(C)Cc2ccc(C(F)(F)F)cc2)[C@H](C)CN([C@@H](C)CO)C(=O)c2cc(NS(=O)(=O)c3ccc(F)cc3)ccc2O1 -8.51%
CC(C)NC(=O)Nc1ccc2c(c1)C(=O)N([C@H](C)CO)C[C@H](C)[C@@H](CN(C)Cc1ccc(Cl)c(Cl)c1)O2 7.9%
C[C@@H]1CN([C@H](C)CO)C(=O)c2c(c3ccccc3n2C)-c2ccccc2CO[C@@H]1CN(C)Cc1cccc2c1OCCCO2 -2.67%
Cc1ccc(S(=O)(=O)N(C)C[C@H]2OCCCC[C@H](C)Oc3ccc(NS(=O)(=O)c4ccccc4)cc3C(=O)N([C@@H](C)CO)C[C@H]2C)cc1 14.5%
